High-throughput results (PubChem)
In the library only some 3.1% were active in any assay of this set; here they are far more common.
PNC assembly inh – High Content Assay for Compounds that inhibit the Assembly of the Perinucleolar Compartment | PC3M PTB-GFP, PNC prevalence imaging, 16 h; stronger effect = lower value | activity change (PNC), negative = inhibition, % at 10 µM | 140,000 tested, 3.1% active | AID 2417, 2010;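 active = readout at or below -70, meaning at least 70% loss of cells showing the perinucleolar compartment, a nuclear body marking cancer cells; inconclusive = readout between -30 and a set limit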;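 also: plate controls were DMSO wells for no effect and camptothecin positive control wells for full effect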
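Compounds are pinned in duplicate onto adhered PC3M cells stably expressing GFP-tagged PTB and incubated 16 h at 37 C. Cells are then fixed, nuclei stained with Hoechst, and PNC-positive cells counted.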
ALOX12 inhib – qHTS Assay for Inhibitors of 12-hLO (12-human lipoxygenase) | purified 12-hLO, xylenol orange hydroperoxide absorbance | Potency, µM (titrated, usually from 57.1 µM), for inactives: at the highest dose activity change, negative = inhibition, most hits filed as inhibitors | 150,000 tested, 0.12% active; also: potency is read from the fitted curve at half-maximal effect; nearly all actives have a fitted effect of over 55% in size
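Lipoxygenase turnover measured by absorbance at 573 and 405 nm after Fe-XO development. Human 12hLO 150 nM, arachidonate 40 uM, pH 7.0 Hepes buffer with detergent; 15 min compound preincubation, 30 min reaction.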
ALOX15B inhib – qHTS Assay for Inhibitors of 15-hLO-2 (15-human lipoxygenase 2). Polyunsaturated fatty acid lipoxygenase ALOX15B (Homo sapiens), O15296. purified 15hLO-2, xylenol orange hydroperoxide absorbance. Potency, µM (titrated, usually from 57.1 µM), without a hit: at the top dose activity change, negative = inhibition, actives largely listed as inhibitors. 110,000 tested, 0.56% active. AID 881, 2007; also: potency is read from the fitted curve at half-maximal effect; nearly all actives have a fitted effect of over 60% in size
Target sequence (O15296 whole entry, looked up): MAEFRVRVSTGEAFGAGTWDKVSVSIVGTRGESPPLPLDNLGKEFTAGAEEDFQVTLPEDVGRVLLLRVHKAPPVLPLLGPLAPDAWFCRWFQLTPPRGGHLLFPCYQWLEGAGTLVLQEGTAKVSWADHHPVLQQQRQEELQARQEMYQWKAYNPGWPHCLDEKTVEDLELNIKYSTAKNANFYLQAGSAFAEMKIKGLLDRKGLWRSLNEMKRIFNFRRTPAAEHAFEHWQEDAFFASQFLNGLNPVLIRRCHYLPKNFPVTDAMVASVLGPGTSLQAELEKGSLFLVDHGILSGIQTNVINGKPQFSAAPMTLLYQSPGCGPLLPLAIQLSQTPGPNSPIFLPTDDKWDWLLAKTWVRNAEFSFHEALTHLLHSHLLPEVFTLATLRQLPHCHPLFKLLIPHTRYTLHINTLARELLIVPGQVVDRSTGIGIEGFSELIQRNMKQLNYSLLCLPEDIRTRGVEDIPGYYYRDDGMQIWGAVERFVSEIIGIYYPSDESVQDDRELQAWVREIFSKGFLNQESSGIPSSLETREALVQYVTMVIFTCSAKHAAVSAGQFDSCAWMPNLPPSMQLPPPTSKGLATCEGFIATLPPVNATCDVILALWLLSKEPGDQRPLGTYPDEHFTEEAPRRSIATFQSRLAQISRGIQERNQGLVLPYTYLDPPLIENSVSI
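Enzyme 50 nM, AA 45 uM, 25 mM Hepes pH 7.5 + 0.01% Triton X-100; cpd preinc 15 min RT, rxn 90 min RT; stop/detect with 200 uM XO + 300 uM Fe(II) in 50 mM H2SO4, 30 min; A573/A405.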
The depositor's hits bear a star; ? = inconclusive; nt = no result given; [ ] = another dose, or the depositor's remark. Unless noted, calls follow the shape of the dose curve; as a rule, active = well fitted curve in the direction sought with a large enough effect; inconclusive = small, poorly fitted or top-dose-only effect, or another doubt; inactive = no such curve, though single readings can be large; an effect the other way counts as inactive or inconclusive. Unless noted, % is scaled to controls: 0 for no effect and ±100 for the full control effect.

SMILES	PNC assembly inh	ALOX12 inhib	ALOX15B inhib
O=S(=O)(c1ccc(Br)cc1)N1CCCC1c1nc2ccccc2s1 (centres undefined)	-100*	-14%	nt
C=CCON1C(=O)c2ccccc2C1=O	-111*	5%	-1%
CS(=O)(=O)N1CCc2cc(-c3csc(NC(=O)Cc4ccccc4)n3)ccc21	-119*	-4%	nt
CC1(C)[C@@H]2CC[C@]1(C)[C@@H](OC(=O)/C=C\c1ccccc1)C2	nt	-5%[11.4 µM]	-1%[11.4 µM]
CC(CC(O)C1OC1(C)C)C1CCC2(C)C3=CCC4C(C)(C)C(=O)CCC4(C)C3CC[C@@]12C (some centres undefined)	nt	-4%	-6%
CC(CCC(=O)O)C1CCC2C3C(=O)CC4CC(=O)CC[C@@]4(C)C3CC(=O)[C@]12C (some centres undefined)	nt	-4%	-8%
Cc1ccc2nc(NC(=O)c3ccc(Cn4cc(Cl)cn4)o3)sc2c1	-100*	-1%	nt
CC(=O)Nc1ccc(C(=O)OCc2ccc(Cl)cc2)cc1	59	6%	18%
O=C(Nc1ccc2c(c1)OCO2)C1CCCN1C(=O)Nc1ccccc1F (centres undefined)	-84*	-3%	3%
Cc1cc(CN2CCCCC2)c(O)c(CN2CCCCC2)c1	nt	8%[11.4 µM]	8%[11.4 µM]
O=C(NCCN1CCOCC1)c1ccc(=O)oc1	-127*	-12%	-2%
CC(=O)c1ccc(N2CCN(C(=O)c3ccc4c(=O)n(-c5ccccc5)c(=O)[nH]c4c3)CC2)cc1	-108*	1%	nt
C[C@H](NC(=O)Nc1cccc(C(F)(F)F)c1)C(=O)O	12	-1%	nt
CCCCc1c(C)nc(N)[nH]c1=O	10	6%	-13%
COc1ccc(OCC(O)CN2CCCCC2)cc1 (centres undefined)	-19	-11%	7%
Cc1ccc(C(=O)CSc2nnc(-c3ccccc3)o2)cc1	-95*	0%	nt
O=C(/C=C/c1ccc2c(c1)OCO2)N1CCOCC1	15	1%	-3%
CC1=CC(c2ccccc2)n2nc(N3C(=O)CCC3=O)nc2N1 (centres undefined)	-94*	1%	nt
COc1ccc(C[C@H](O)CN2CCOCC2)cc1	nt	-1%[11.4 µM]	10%[11.4 µM]
CN(C)CCNS(=O)(=O)c1ccc(N2CCN(c3ccc(F)cc3)CC2)c([N+](=O)[O-])c1	13	-1%	nt
CN(Cc1ccco1)c1ccnc(-c2cccc(NS(C)(=O)=O)c2)n1	nt	-1%	-3%
Cc1ccc(Cc2cnc(NC(=O)CN3CCOCC3)s2)cc1Cl	29	3%	31%
COc1ccc(CCN2C(=O)CC(N3CCOCC3)C2=O)cc1OC (centres undefined)	-10	-5%	nt
CCCc1nnc(N2C(=O)c3cccc4cccc(c34)C2=O)s1	21	-2%	-2%
CCC1=C2CC[C@H]3C(=O)N(c4ccccc4)C(=O)[C@H]3[C@H]2[C@@]2(Cc3ccccc3)C(=NCCc3c[nH]c4ccccc34)OC(=O)N2C1=O	nt	-3%	-6%
SMILES	PNC assembly inh	ALOX12 inhib	ALOX15B inhib
COc1ccc(NC(=O)CCNC(C)=O)cc1NS(=O)(=O)c1ccc(F)cc1	-28	1%	-8%
CCN(CC)S(=O)(=O)c1ccc(-c2nnc(SCC(=O)Nc3nc(C)cs3)o2)cc1	-106*	9%	10%
Cn1c(=O)c2[nH]c(CCCCc3nc4c([nH]3)c(=O)n(C)c(=S)n4C)nc2n(C)c1=S	nt	1%[11.4 µM]	4%[11.4 µM]
C/C(Cl)=C\Cn1c(Nc2ccc(C)cc2)nc2c1c(=O)n(C)c(=O)n2C	-95*	-4%	-17%
CC(C)[N+]1(C)C2CCC1CC(OC(=O)C(CO)c1ccccc1)C2 (centres undefined)	nt	-5%	-1%
Cc1nc(N)nc2ccccc12	nt	4%[11.4 µM]	1%[11.4 µM]
O=C(NC1CCN(Cc2ccccc2)C1)c1ccc(Cc2nc3ccccc3[nH]2)cc1 (centres undefined)	nt	3%	nt
CN(/N=C\c1ccccc1O)c1ccc2ccccc2n1	nt	0%[11.4 µM]	11%[11.4 µM]
COc1cc(/C=C(\C#N)c2[nH]nc(N)c2C#N)cc(OC)c1O	6	2%	-20%
Cc1ccc(N2CSC3=C(C#N)C(c4cccs4)CC(=O)N3C2)cc1 (centres undefined)	?	-17%	13µM*
Cc1ccc(CN(c2ccc(C(=O)N3CCCC3)cc2)S(C)(=O)=O)cc1	-83*	-4%	-1%
CN(C)Cc1cc(C(F)(F)F)ccc1C(O)(c1ccccc1)c1ccccc1	nt	4%[11.4 µM]	12%[11.4 µM]
C=C1C(=O)OC2C[C@@]3(C)CCCC(C)C3=CC12 (some centres undefined)	nt	-2%	-1%
C[C@@]12C[C@H](O)[C@@H]3[C@H](CCC4=CC(=O)CC[C@]43C)[C@H]1CC[C@@H]2c1csc(-c2ccccc2)n1	nt	4%[11.4 µM]	0%[11.4 µM]
COC(=O)N1C(C)=Cc2ccccc2C1C/C(C)=C/C(C)=O (centres undefined)	nt	3%[11.4 µM]	nt
